Data taken from PubChem BioAssay (EPA / NIEHS).
The source made the active and inactive calls. Rule for the calls: active = hit-call score of the fitted dose curve at least 0.9, where 1 is the maximum; inactive = score below 0.9.

Assay: ATG_TA_CIS: Attagene CIS-FACTORIAL HepG2 Assay for human TA Basal Promoter (AID 2282964)
Conditions: HepG2 Attagene CIS-factorial TA basal promoter reporter; actives raise or lower the signal
Procedure: ATG_CIS is a cell-based, multiplexed-readout assay that uses HepG2, a human liver cell line, with measurements taken at 24 hours after chemical dosing in a 24-well plate.ATG_TA_CIS is one of 52 assay component(s) measured or calculated from the ATG_CIS assay. It is designed to make measurements of mRNA induction, a form of inducible reporter, as detected with fluorescence intensity signals by Reverse transcription polymerase chain reaction (RT-PCR) and Capillary electrophoresis technology.Data from the assay component ATG_TA_CIS was analyzed into 1 assay endpoint. This assay endpoint, ATG_TA_CIS, was analyzed with bidirectional fitting relative to DMSO as the negative control and baseline of activity. Using a type of inducible reporter, measures of mRNA for gain or loss-of-signal activity can be used to understand the background control at the transcription factor-level as they relate to the gene . Furthermore, this assay endpoint can be referred to as a secondary readout, because this assay has produced multiple assay endpoints where this one serves a background control function. To generalize the intended target to other relatable targets, this assay endpoint is annotated to the background measurement intended target family, where the subfamily is internal marker.
Human liver HepG2 cells are transiently transfected with multiple reporter transcription units (MRTUs) in 6-well plates using FuGene 6 reagent (Roche; 3 ml FuGene/1 mg DNA). The MRTU constructs are regulated by a cis-regulating element (promoter). […] A major difference between the CIS and TRANS system is that in CIS activities of endogenous TFs are measured, whereas the TRANS assay evaluates changes in activities of exogenous, chimeric NR-Gal4 proteins. […] At the end of 24 hour incubation, total RNA was isolated using TriZol reagent (Invitrogen). The isolated RNA is then reverse-transcribed using oligo(dT) primer and Mo-MLV reverse transcriptase (Invitrogen) with DNAse I (Ambion) treatment for 30 min. The one-tenth of the produced cDNA was amplified by PCR using Taq DNA polymerase (Invitrogen) and two reporter sequence-specific primers. The PCR products were fluorescently labeled by primer extension with 6-arboxyfluorescein (6-FAM) 5'-labeled reporter sequence-specific primer (2 min at 95 C, 20 s at 68 C and 10 min at 72 C) and these products were digested with 5U of HpaI (New England Biolabs) for 2h at 37 C. The fragments were purified using Qiaquick PCR columns (Qiagen), analyzed on an ABI 3130xL genetic analyzer (Applied Biosystems) with peak positions identified by using a set of X-rhodamine (ROX)-labeled MapMarker1000 molecular weight standards (BioVentures). The raw capillary electrophoresis data was processed using Attagraph software (Attagene).

outcome, inactive:
O=CC(F)(F)C(F)(F)C(F)(F)F
COc1cccc(O)c1
O=P(O)(O)CCC(F)(F)C(F)(F)C(F)(F)C(F)(F)C(F)(F)C(F)(F)C(F)(F)C(F)(F)F
O=C1OC(=O)c2cc(-c3ccc4c(c3)C(=O)OC4=O)ccc21
CCO[Si](C)(C)OCC
NCc1cccc(CN)c1
CC[N+](CC)(CC)Cc1ccccc1
CN(C)CCOC(c1ccccc1)c1ccccc1
CC(C)(C)C1CCCCC1O (stereo not given)
O=C(c1ccccc1)c1ccccc1
O=C1C=CC(=O)N1c1cccc(N2C(=O)C=CC2=O)c1
CC(=O)CC(C)C
CC(C)(C)c1ccc(CCC=O)cc1
CCCCCCCCC(C)=O
O=C(O)CCC(F)(F)C(F)(F)C(F)(F)C(F)(F)C(F)(F)F
CCCCN(C)C
CC1CCC(CO)CC1 (stereo not given)
Brc1ccc(Oc2ccc(Br)cc2Br)cc1
Cc1ccc(C(=O)c2ccccc2)cc1
CC(O)COc1ccccc1 (stereo not given)
CCCCCCCCCCCCCCCC(=O)OC
CN(CCO)S(=O)(=O)C(F)(F)C(F)(F)C(F)(F)C(F)(F)C(F)(F)C(F)(F)C(F)(F)C(F)(F)F
FC(F)(F)C1(F)C(F)(F)C(F)(F)C(F)(F)C(F)(C(F)(F)F)C1(F)F (stereo not given)
CC(C)CCOCCC(C)C
Brc1cc(Br)c(Oc2c(Br)cc(Br)c(Br)c2Br)cc1Br
Cc1cc(=O)oc2cc(O)ccc12
Oc1cccc2c(O)cccc12
CCN(CCC#N)c1ccccc1
FC(F)(F)C1(F)C(F)(F)C(F)(F)C(F)(F)C1(F)F
CCCCCC(C)OC(=O)COc1ccc(Cl)c2cccnc12 (stereo not given)
Cc1ccc(S(=O)(=O)O)cc1
COC(O)c1ccccc1 (stereo not given)
Oc1c(Cl)ccc(Cl)c1Cl
C=CC(=O)OCCN(CC)CC
O=C(O)C(=O)O
c1ccc2c(c1)CCC2
C=CC(=O)OCCC(F)(F)C(F)(F)C(F)(F)C(F)(F)C(F)(F)C(F)(F)C(F)(F)C(F)(F)F
OCCN1CN(CCO)CN(CCO)C1
O=C(F)C(F)(F)C(F)(F)C(F)(F)C(F)F
COc1cc(OC)nc(NC(=O)NS(=O)(=O)Nc2ccccc2C(=O)N(C)C)n1
